Source: PubChem BioAssay AID743330 (NMMLSC, 2014)
The source made the active and inactive calls. How the calls were made is not given here.

System: Rab7
Test: fluorescent GTP concentration effect on GTPase potency – biochemical, four GTPases, bead flow cytometry, mechanism study, profiling panel (AID 743330)
Settings: bead-based flow cytometry, fluorescent GTP binding to GTPases

SMILES | EC50
CC1(C)Cc2c(sc(NC(=S)NC(=O)c3ccc(F)cc3)c2C(=O)O)CO1 | 33 nM (active)
CCC1(C)Cc2c(sc(NC(=S)NC(=O)c3ccccc3)c2C(=O)O)CO1 (configuration not stated) | 7 nM (active)
